Source: PubChem
A selection: hits, their analogues and other compounds. The true share with any hit is near 17%.
TDP1 block: qHTS Assay for Inhibitors of Tyrosyl-DNA Phosphodiesterase (TDP1); AID 485290, 2010; hit rate 0.28% among 350,000; Potency, µM (highest dose often 130 µM), usual class: inhibitors; recombinant TDP1, AlphaScreen DNA substrate cleavage; Tyrosyl-DNA phosphodiesterase 1 (Homo sapiens), Q9NUW8; also: nearly all actives have a fitted effect of over 40% in size
Target sequence (Q9NUW8 whole entry, looked up): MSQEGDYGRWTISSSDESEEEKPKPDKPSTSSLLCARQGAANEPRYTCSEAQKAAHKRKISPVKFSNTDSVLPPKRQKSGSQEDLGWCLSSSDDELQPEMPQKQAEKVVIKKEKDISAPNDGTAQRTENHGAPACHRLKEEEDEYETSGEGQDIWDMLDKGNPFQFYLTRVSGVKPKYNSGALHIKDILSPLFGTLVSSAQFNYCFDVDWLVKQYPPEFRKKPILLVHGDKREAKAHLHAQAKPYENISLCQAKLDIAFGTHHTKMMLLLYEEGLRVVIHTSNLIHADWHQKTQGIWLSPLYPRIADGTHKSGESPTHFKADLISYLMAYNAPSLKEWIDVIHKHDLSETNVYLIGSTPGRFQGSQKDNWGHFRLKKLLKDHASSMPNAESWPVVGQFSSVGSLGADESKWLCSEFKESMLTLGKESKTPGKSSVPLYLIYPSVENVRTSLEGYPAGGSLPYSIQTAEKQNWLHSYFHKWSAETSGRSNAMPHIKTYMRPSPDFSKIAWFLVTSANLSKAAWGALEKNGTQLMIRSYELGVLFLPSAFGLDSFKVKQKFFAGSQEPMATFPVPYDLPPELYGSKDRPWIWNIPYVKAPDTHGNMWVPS
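E. coli-derived human Tdp1, 1 nM final. Cpd preinc 15 min RT; substrate 15 nM final, 5 min RT; AS bead mix 10 ug/ml final, 10 min RT. Signal loss = tyrosine-FITC cleavage. No-enzyme wells = max signal.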
ClpP mod: qHTS Assay for Activators of ClpP. purified B. subtilis ClpP, FRET peptide cleavage, 20 min. Potency, µM (titrated, usually from 57.5 µM). hit rate 1.9% among 340,000; active = well fitted falling curve with a large enough effect; inconclusive = small, poorly fitted or top-dose-only effect; inactive = no such curve, though single readings can be large or run the other way; also: the source files actives as falling curves though it sought activators and does not explain the sign; nearly all actives have a fitted effect of over 65% in size
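Purified B. subtilis ClpP, 10 microg/mL final in Tris/HCl pH8 with KCl, BSA, glycerol and Tween-20, cleaved an Abz/nitrotyrosine-quenched decapeptide. Fluorescence (ex 320, em 430) was read at 0 and 20 min at room temperature. Delta was normalized to 5.8 microM ADEP and DMSO/no-enzyme controls.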
DT40 TDP1 CPT: qHTS for Inhibitors of human tyrosyl-DNA phosphodiesterase 1 (TDP1): qHTS in cells in presence of CPT | AID 686979, 2013 | Potency, µM (doses to about 46.2 µM), actives largely listed as inhibitors | chicken DT40 Tdp1-/-;hTDP1 cells + 20 nM CPT, ATP luminescence, 48 h | hit rate 12% among 420,000; also: nearly all actives have a fitted effect of over 55% in size
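Chicken DT40 Tdp1-/- cells stably complemented with human TDP1 were seeded at 400 cells/well in medium containing 20 nM camptothecin, exposed to pin-transferred compounds, and grown at 37 °C for at least 48 hr. Viability was read as ATP luminescence.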
TDP1 cell noCPT: qHTS for Inhibitors of human tyrosyl-DNA phosphodiesterase 1 (TDP1): qHTS in cells in absence of CPT; DT40 Tdp1-/- hTDP1 cells, no CPT, ATP luminescence, 48 h; Potency, µM (doses to about 46.2 µM), usual class: inhibitors; hit rate 15% among 420,000; AID 686978, 2013; also: nearly all actives have a fitted effect of over 55% in size
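Compound effects on proliferation are scored in DT40 Tdp1-/-;hTDP1 cells in the absence of CPT. ATP levels (CellTiter-Glo luminescence) are recorded after a ≥48 hr, 37 °C incubation.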
Numbers stand for hits; . = inactive; ? = inconclusive; / = no result given; [ ] = remark or other dose. Unless noted, calls follow the shape of the dose curve; as a rule, active = well fitted curve in the direction sought with a large enough effect; inconclusive = small, poorly fitted or top-dose-only effect, or another doubt; inactive = no such curve, though single readings can be large; an effect the other way counts as inactive or inconclusive.

SMILES | TDP1 block | ClpP mod | DT40 TDP1 CPT | TDP1 cell noCPT
CCOC(=O)c1c(CC(C)C)csc1NC(=O)COC(=O)C1=NNC(=O)CC1 | . | . | . | .
CNC(=S)N(Cc1cc2ccc(OC)cc2[nH]c1=O)CC1CCCO1 (configuration not stated) | . | . | . | .
COc1ccc(-c2n(Cc3ccccc3)c3ccccc3[n+]2Cc2ccccc2)cc1 | . | . | 0.461µM | 0.259µM
CCCN1Cc2cccc(C(=O)Nc3cccc(C(=O)OCC)c3)c2C1=O | . | . | ? | ?
CC(C)Sc1nc2c(c(=O)[nH]c(=O)n2C)n1CCc1ccccc1 | . | 18µM | ? | ?
COc1ccc(OC)c(CCNC(=O)c2c3c(nc4ccccc24)C(=O)N(C2CCCCC2)C3)c1 | . | . | ? | 18µM
Cc1cc(C)c(C(N)=O)c(NCCc2ccccc2)n1 | . | 35µM | ? | ?
Cc1cccc(OC(C)C(=O)Nc2nonc2-c2ccc(Br)cc2)c1C (configuration not stated) | . | . | 25.9µM | 16.4µM
Cc1ccccc1NC(=O)CN1C(=O)NC2(CCCCCCC2)C1=O | . | . | . | .
Cc1cc(C)n(CC(=O)Nc2ccc(F)c(F)c2)c(=O)c1C#N | . | . | . | .
CN(Cc1cccc(Cl)c1Cl)C(=O)c1cc(S(=O)(=O)N2CCOCC2)ccc1F | . | / | 16.4µM | 20.6µM
C/C(=N\NC(=O)CSc1nc2ccccc2s1)c1ccco1 | . | . | ? | ?
Cc1cc(C(=O)NCc2nc(-c3cccc(NC(=O)c4ccccc4)c3)oc2C)nc(C)n1 | / | / | .[9.04 µM] | .
C[C@@H]1CN([C@H](C)CO)C(=O)c2c(c3ccccc3n2C)-c2ccccc2CO[C@H]1CN(C)C(=O)Nc1ccccc1 | / | . | ? | ?
Cc1ccc(C(CCNC(C)c2cccs2)c2ccco2)cc1 (configuration not stated) | / | / | ? | 18µM
Cc1cc(Cl)ccc1OCC(=O)N(Cc1ccco1)Cc1ccccc1F | . | . | ? | 16.4µM
COc1ccc(CCNC(=O)c2cc3c(s2)-c2c(C)cccc2OC3)c(OC)c1 | . | . | ? | ?
COC(=O)c1cc(C)sc1NC(=O)C1CC(=O)NN1Cc1ccccc1 (configuration not stated) | . | . | . | ?
CC[C@H]1C(O)C[C@H]2CCN3C(=O)CCC[C@H]1[C@H]23 (some centres not stated) | . | . | . | .
CC[C@]12c3[nH]c4ccc(Cl)cc4c3CCN1C(=O)[C@@H](CC(=O)NCc1ccc(OC)c(OC)c1)C[C@@H]2C(=O)N1CCN(C(=O)C2CC2)CC1 | . | . | ? | 16µM
Cc1nn(Cc2c(F)c(F)c(F)c(F)c2F)c(C)c1NC(=O)c1nn(C)cc1Br | . | . | ? | .
CC1N=C(SCC(=O)c2ccc(F)cc2)N2C(C)N=C(SCC(=O)c3ccc(F)cc3)N12 (configuration not stated) | / | . | 4.1µM | 4.1µM
Cc1ccc(-c2cc(C(=O)N3CCN(c4ccccc4)CC3)c3ccccc3n2)cc1C | . | . | ? | 16.4µM
COc1ccccc1Cc1c(-c2ccc(C#N)cc2)nc2c3ccccc3ccn12 | / | . | 21µM | 21µM
CCCOc1ccc([N+](=O)[O-])cc1C1NC(=S)NC(c2ccccc2)=C1C(=O)OCC (configuration not stated) | . | . | ? | 20.6µM
SMILES | TDP1 block | ClpP mod | DT40 TDP1 CPT | TDP1 cell noCPT
CN(C)S(=O)(=O)c1ccc(NC(=O)COc2cccc3c2OC(C)(C)C3)cc1 | . | . | 21µM | ?
Cn1nnnc1SCCNCc1ccccc1OCc1ccc(F)cc1 | . | . | . | .
CN(C)c1ccc(C(CNS(=O)(=O)c2ccc(F)cc2)N2CCc3ccccc32)cc1 (configuration not stated) | . | . | ? | ?
Cc1ccccc1C(=O)Nc1cc2c(cc1N1CCCCC1)n(C)c(=O)n2C | . | . | . | 12µM
Cc1ccc(Cn2ccc(NC(=O)CCSc3nc(-c4ccco4)cc(C(F)(F)F)n3)n2)cc1 | . | . | ? | ?
N=c1ccn(Cc2ccc(F)cc2)cc1 | . | . | ? | 10µM
Oc1ccc(-c2nc(-c3ccc(O)c(O)c3)cs2)cc1 | . | . | 8.2µM | 8.2µM
CCC1(c2ccccc2)NC(=O)N(CC(=O)N2CC(=O)Nc3ccccc32)C1=O (configuration not stated) | . | . | . | ?
CC1(OC(=O)C2CCCC2)C(=O)C=C2C=C(c3ccsc3)N(C3CCCCC3)C=C2C1=O (configuration not stated) | .[12.3 µM] | . | 21µM | 21µM
Cc1ccc(NC(=O)CSc2nc3ccccc3c(=O)n2Cc2cccs2)cc1 | . | . | ? | .
CC1(C)OC(=O)C2=C(C[C@@H](CCOCc3ccccc3)O[C@@H]2c2ccc(F)cc2)O1 | / | . | ? | ?
COc1ccc(NC(=O)c2csc3c2CCCCC3)cc1 | . | . | ? | ?
CC1CC2(CCCC2)Nc2ccc(F)cc21 (configuration not stated) | / | . | . | .
O=C(Nc1ncc(Cc2ccc(F)cc2)s1)c1ccc2c(c1)CC(c1ccccc1)OC2=O (configuration not stated) | . | . | ? | 23µM
Cc1ccc(CSc2nc3ccncc3n2Cc2nc(-c3ccccc3C)oc2C)cc1 | . | . | ? | ?
Cc1ccc(-n2nnc3c(sc4nc(C)c(C)cc43)c2=O)cc1Cl | . | . | . | .
OC(c1cc(Cl)cc(Cl)c1)c1ncc(-c2cccc(F)c2)[nH]1 (configuration not stated) | / | . | ? | 16µM
Cc1c(-c2ccccc2)nc2c(Cl)cccc2c1C(=O)OCC(=O)c1ccc(F)cc1 | / | . | ? | 5.8µM
CCOC(=O)c1ccccc1NC1c2ccccc2C(=O)N1c1cc(C)ccn1 (configuration not stated) | . | . | 23.1µM | ?
CCCN1C=CC(=C2C(=O)c3ccccc3C2=O)C=C1 | . | . | 8.2µM | 5.2µM
O=C(Nc1ccc(F)c(Cl)c1)C1Cc2c(-c3ccc(Cl)cc3)ccnc2O1 (configuration not stated) | / | . | 16µM | ?
CC1CCC(NC(=O)c2nn(C)c3c2CSc2ccccc2-3)CC1 (configuration not stated) | . | . | ? | ?
O=C(N/N=C/C(Cl)=C\c1ccccc1)c1cnccn1 | . | . | 18µM | 21µM
COc1ccccc1CCNC(=O)c1ccc(-c2nc(CSc3ccc(C)cc3)c(C)o2)cc1 | . | . | 16µM | 8.2µM
O/N=C(/CI)c1ccc2ccccc2c1 | / | . | ? | ?
COc1cc2c(cc1OC)CN(C(=O)c1sccc1C)CC2 | . | 28.2µM | . | .
COc1cccc(OC)c1OCCNC(C)(C)C | . | 31.6µM | . | .
